Compound activity (PubChem)
A549 tox: kills or reduces viability of A549 cells in Nrf2 counter-screen. A549 ARE-Fluc cells, CellTiter-Fluor viability, 18-24 h. Potency, µM (highest dose often 46 µM), usual class: inhibitors. 390,000 compounds, 0.16% hits. AID 504648
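A549 ARE-Fluc cells in 5% FBS OPTI-MEM, 5000 cells/well, rested 2 h then exposed to compounds in concentration-response for 18-24 h at 37 °C. Viability by CellTiter-Fluor fluorescence (Ex 405/Em 525) after 30 min; luciferase luminescence (BugLite, 15 min, RT) read afterwards.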
IDH1 R132H inh: blocks human mutant IDH1 R132H enzyme | Potency, µM (titrated, usually from 76.6 µM), hits mostly inhibitors | O75874 | IDH1-R132H enzyme, NADPH consumption, diaphorase/resazurin fluorescence | 390,000 compounds, 0.093% hits; note: nearly all actives have a fitted effect of over 65% in size
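IDH1-R132H (0.5 ug/mL dispensed) in pH 7.5 Tris buffer was preincubated 30 min with compound, then given a substrate mix of 0.016 mM NADPH and 2 mM alpha-KG for 80 min at room temperature; remaining NADPH was read by diaphorase/resazurin fluorescence.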
Mito fusion yeast: blocks mitochondrial division or promotes mitochondrial fusion; AID 485298; Potency, µM (highest dose often 46.1 µM), most hits filed as activators; S. cerevisiae fusion-defective mutant growth rescue, CellTiterGlo 48 h; 320,000 compounds, 0.23% hits; note: nearly all actives have a fitted effect of over 45% in size
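Compounds are tested for their ability to restore growth of mitochondrial fusion-defective yeast strains at non-permissive 37C in YPEG medium over 48 hours. Viability is quantified by luciferase luminescence.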
TrxR1 substrate: rat thioredoxin reductase 1 substrate activity; purified TrxR1 substrate turnover, NADPH consumption readout; Potency, µM (highest dose often 114 µM); 390,000 compounds, 0.01% hits; AID 588456; note: nearly all actives have a fitted effect of over 50% in size
Target sequence (O89049 whole entry, looked up): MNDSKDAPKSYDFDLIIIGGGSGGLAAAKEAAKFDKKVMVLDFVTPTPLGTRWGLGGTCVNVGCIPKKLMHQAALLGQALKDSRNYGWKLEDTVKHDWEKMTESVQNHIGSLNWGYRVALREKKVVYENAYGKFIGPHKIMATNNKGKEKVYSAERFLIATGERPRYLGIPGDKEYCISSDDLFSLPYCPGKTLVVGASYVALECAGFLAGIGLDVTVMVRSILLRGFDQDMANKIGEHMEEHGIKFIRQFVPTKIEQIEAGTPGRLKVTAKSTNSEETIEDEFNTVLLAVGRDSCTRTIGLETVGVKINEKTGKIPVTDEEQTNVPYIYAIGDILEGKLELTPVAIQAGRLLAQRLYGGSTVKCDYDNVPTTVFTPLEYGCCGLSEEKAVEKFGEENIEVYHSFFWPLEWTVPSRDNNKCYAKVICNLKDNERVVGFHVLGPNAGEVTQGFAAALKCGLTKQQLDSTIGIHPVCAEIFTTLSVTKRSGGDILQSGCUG
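Rat TrxR1, dispensed at 90 nM, was prereduced with 400 uM NADPH (final) for 5 min at ~22 deg C, then incubated with compound 15 min before 400 uM selenite. A first-read NADPH fluorescence drop versus no-compound background flagged substrates.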
Nrf2 block: Nrf2 pathway inhibition; A549 ARE-Fluc reporter, luciferase luminescence, 18-24 h; Potency, µM (top dose mostly 46 µM), most hits filed as inhibitors; 360,000 compounds, 2.1% hits; AID 504444; note: nearly all actives have a fitted effect of over 60% in size
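Reporter: ARE-Fluc in A549. Exposure: 18-24 h, 37 °C, 5% CO2, 5% FBS OPTI-MEM. Readouts: fluorescent cytotoxicity (CellTiter-Fluor), then luminescent Nrf2 signal after BugLite.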
rTrxR1 inhibitor: inhibitors of rat thioredoxin reductase 1; AID 588453; Potency, µM (series often up to 114 µM), usual class: inhibitors; 390,000 compounds, 1% hits; O89049; recombinant rTrxR1, NADPH fluorescence consumption, selenite substrate; note: nearly all actives have a fitted effect of over 65% in size
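Rat TrxR1 (90 nM in the dispensed reagent) was pre-reduced with 400 uM NADPH for 5 min at room temperature, then incubated with compound for 15 min. After 400 uM selenite was added, NADPH fluorescence (Ex 340/Em 450 nm) was followed for 8 min.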
Large screens that a line does not name were inactive. Only some compounds are listed: those with a hit (about 3.1% of all), similar ones and a draw of the others. Calls come from the whole dose curve; as a rule, active = well fitted curve in the direction sought with a large enough effect; inconclusive = small, poorly fitted or top-dose-only effect, or another doubt; inactive = no such curve, though single readings can be large; an effect the other way counts as inactive or inconclusive.

O=c1onc(-c2cccnc2)n1-c1ccccc1F	A549 tox inconclusive
COc1ccc(N2C(=O)/C(=C/c3cccs3)C(=O)NC2=S)cc1	rTrxR1 inhibitor 7.94µM
Cc1ccc(-c2nc3ncccc3o2)cc1NC(=O)c1cccc(OCC(C)C)c1	Nrf2 block inconclusive (no result: Mito fusion yeast)
CCOP(=O)(OCC)C(O)c1cccc([N+](=O)[O-])c1 (configuration not stated)	none
Cc1c(C(=O)c2cccc3ccccc23)c2cccc3c2n1[C@H](CN1CCOCC1)CO3	A549 tox inconclusive, Mito fusion yeast 9.2µM, Nrf2 block inconclusive, rTrxR1 inhibitor inconclusive
CC1(C)Cc2c(c(N3CCOCC3)nc3sc4c(NCc5ccccc5)nnnc4c23)CS1	Nrf2 block 2.6µM
COC(=O)C1=C(c2ccc(C(C)=O)cc2)C[C@@H]2CC[C@H]1N2C(=O)N1CCC(O)(c2ccc(Cl)cc2)CC1	Nrf2 block 23.1µM
Cc1ccccc1OCCN=Cc1c(O)n(C)c(=O)n(C)c1=O	Nrf2 block 21µM
O=P1(Oc2ccccc2)CC=CC(COCc2ccccc2)O1 (configuration not stated)	none (no result: IDH1 R132H inh, Mito fusion yeast)
ClCCN(CCCl)c1ccc(/C=C/c2ccnc3ccccc23)cc1	none (no result: A549 tox, IDH1 R132H inh, Mito fusion yeast, Nrf2 block)
CCN(CC)C(=O)c1ccc(NC(=O)CCn2nc(-c3ccc(C)cc3)c3ccccc3c2=O)cc1	Nrf2 block 18µM (no result: Mito fusion yeast)
COc1cc(C=C2C(=O)NC(=O)NC2=O)ccc1OCc1ccc([N+](=O)[O-])cc1	rTrxR1 inhibitor inconclusive
C=CCN1CC[C@]23c4c5ccc(O)c4O[C@H]2C(=O)CC[C@@]3(O)[C@H]1C5	rTrxR1 inhibitor inconclusive
CC1=CC2/C=C(\C)CCC(O)C(O)/C=C/C(=O)C23C(=O)NC(CC(C)C)C3C1C (configuration not stated)	A549 tox 16.4µM, Nrf2 block 14.6µM, rTrxR1 inhibitor 15.8µM
COc1ccc2c(c1)CCc1c(C(=O)Nc3c(C)nn(Cc4ccccc4C)c3C)noc1-2	Nrf2 block 18.4µM (no result: Mito fusion yeast)
COc1cc(/C=C(/C)[N+](=O)[O-])ccc1OCc1ccccc1Cl	IDH1 R132H inh 46µM, Nrf2 block inconclusive, rTrxR1 inhibitor inconclusive
O=c1[nH]cc(COCC(F)(F)C(F)(F)C(F)(F)F)c(=O)[nH]1	none
On1ccccc1=S	Nrf2 block inconclusive, rTrxR1 inhibitor inconclusive
O=C(NCc1ccccc1)c1cccc(Nc2nc3ccccc3n3nnnc23)c1	none (no result: Mito fusion yeast)
CC[n+]1c(-c2ccccc2)c2cc(N)ccc2c2ccc(N)cc21	A549 tox inconclusive, Nrf2 block 14.6µM (no result: Mito fusion yeast)
Cc1cccc2c1=NC(=O)/C(=C/c1c(O)[nH]c(=O)[nH]c1=O)C=2	rTrxR1 inhibitor inconclusive
CCS(=O)(=O)Nc1ccc(C2=NN(C(=O)c3ccco3)C(c3ccc(Cl)o3)C2)cc1 (configuration not stated)	Nrf2 block inconclusive (no result: Mito fusion yeast)
C=CCN1CC[C@]23c4c5ccc(O)c4O[C@@H]2/C(=N/N=C2\CC[C@@]4(O)C6Cc7ccc(O)c8c7[C@@]4(CCN6CC=C)[C@@H]2O8)CC[C@@]3(O)C1C5	Mito fusion yeast inconclusive, rTrxR1 inhibitor 20µM (no result: A549 tox, IDH1 R132H inh, Nrf2 block)
CC(C)(C)c1nc(N2CCN(C(=O)c3ccco3)CC2)c2nnn(Cc3ccccc3Cl)c2n1	Nrf2 block 18.4µM
Cc1ccc(/C=C2\C(=O)NC(=S)N(c3ccc(F)cc3)C2=O)s1	Nrf2 block inconclusive, rTrxR1 inhibitor 10µM
CCOc1ccc(N2C(=O)NC(=O)/C(=C\c3ccc(N4CCOCC4)cc3C)C2=O)cc1	Nrf2 block inconclusive, rTrxR1 inhibitor inconclusive
CC(Sc1ncnc2sccc12)C(=O)Nc1ccc(S(=O)(=O)N2CCOCC2)cc1 (configuration not stated)	Nrf2 block inconclusive (no result: Mito fusion yeast)
C=CCN1C(=O)/C(=C/c2cccs2)C(=O)NC1=S	rTrxR1 inhibitor 10µM
CN1C(=O)c2ccccc2Sc2ccc(C(=O)N3CCC4(CC3)OCCO4)cc21	none
COP(=O)(OC)c1nc(-c2ccccc2)oc1NCc1ccccc1	none
CCOc1ccc(-c2cc(C(=O)N3CCN(S(=O)(=O)c4cc(Cl)ccc4OC)CC3)[nH]n2)cc1	Nrf2 block inconclusive (no result: Mito fusion yeast)
O=[N+]([O-])c1ccccc1CCl	Nrf2 block inconclusive, rTrxR1 inhibitor 45µM
Cc1ccc(-c2nnc(Nc3ccc(OC(F)(F)Cl)cc3)c3ccccc23)cc1S(=O)(=O)NC(C)(C)CO	Nrf2 block inconclusive (no result: Mito fusion yeast)
